Measured values as given in PubChem BioAssay AID1487 (National Center for Advancing Translational Sciences (NCATS), 2009).
Among all 200,000 compounds or so, about 25 (0.01%) were called active. Not shown: some 23% with an inconclusive outcome. The call rests on the fitted dose curve; in most records, active means well fitted inhibition curve with a large enough effect in the signal ratio, with a control signal flat (not every such curve was filed as active); inconclusive means small, poorly fitted or top-dose-only effect, or effect the other way, or a change in a side signal; inactive means flat fitted curve, though single readings scatter; the % refers to the signal ratio. Shown is part of a subset that was picked to be rich in actives.

Assay: qHTS Assay for Modulators of Lamin A Splicing
Details: HeLa LMNA splicing GFP/RFP minigene ratio, 48 h; series mostly up to 46 µM
Excerpt: NCGC Assay Overview: Hutchinson-Gilford Progeria Syndrome (HGPS) is a pediatric premature aging disease caused by a spontaneous mutation in the lamin A/C (LMNA) gene. The mutation activates a cryptic splice site in the LMNA pre-mRNA which results in production of a pre-lamin A protein that cannot be processed properly. The mutant protein accumulates in the nucleus and negatively affects numerous cellular functions. Correction of the splicing defect in HGPS patient cells using a targeted oligonucleotide (exo11) leads to reversal of the cellular disease phenotypes. To identify small molecule modulators of aberrant LMNA splicing, a homogenous assay was constructed in HeLa cells that used a GFP containing minigene to report on correction of aberrant splicing in lamin A and a RFP (DsRed2) to report on cell viability, uniformity and nonspecific effects on the assay signal. This assay was adapted to laser-scanning microplate cytometry (Acumen, TTP Labtech) where miniaturization of the assay to a 1,536-well plate format was possible. References: Bowen, W. P.; Wylie, P. G. Application of Laser-Scanning Fluorescence Microplate Cytometry in High Content Screening. Assay Drug Dev Technol 2006;4:209-221. Scaffidi P, Misteli T. Reversal of the cellular phenotype in the premature aging disease Hutchinson-Gilford progeria syndrome. Nat.
NCGC Assay Protocol Summary: Reagents/Controls: Stable clones expressing DsRed2 and lamin A-EGFP were generated by Cell and Molecular Technologies in S3 HeLa cells. HeLa cells were prepared for the assay when they were 70-90% confluent. The cells were counted and resuspended in Opti-MEM I (no phenol red; Gibco), 2% FBS, 1% penicillin/ streptomycin (Gibco) at concentration of 120 cells/uL concentration. The suspension was passed through a Falcon basket filter with pore size 40um (Beckton Dickson). Control titrations: column […] 1536-well plate contained a sixteen point titration (1:2 dilutions) in duplicate of ancitabine (Sigma: A8598) beginning at 40 uM final concentration. Column 2 contained a sixteen point titration (1:2 dilutions) of cycloheximide beginning at 1.4 mM final concentration. Column 3 contained ancitabine at 40 uM and column 4 contained was the vehicle control (0.5% DMSO final concentration). Assay Steps: 5 uL of HeLa cells were plated in Aurora LoBase black clear bottom (cyclic-olefin polymer) 1536-well plates at a final density of 600 cells/well. Controls and library compounds were added with a 1536-well pin array using the Kalypsys pin-tool. The plates were then incubated for 48 hrs in a cell-culture incubator (37 °C; 5% CO2, 98% humidity). Following incubation the plates were read on the Acumen Explorer using the 488 nm laser. Data was collected on objects between 10 and 100 um in size. Cell objects were defined by a 15 um width x 10 um depth filter. The ratio of the total object intensity in PMT1 (500-530 nm emission; GFP) over PMT3 (575-640 nm emission; RFP) was calculated for analysis. Keywords: NIH Roadmap, MLSCN, MLI, MLSMR, qHTS, NCGC, lamin A, Progeria, RNA splicing.
On the % scale 0 is the no-effect control and ±100 the full control effect.

Ratio change, negative = inhibition, inactive:
Cc1cccc(NC(=O)N2CCC(CN3CCc4ccccc4C3)CC2)c1C
Cc1ccc(Cl)cc1N1CCN(C(=O)c2cnc3c(-c4ccc(F)cc4)c(C)nn3c2C)CC1
Cc1nnc(SCC(=O)NNC(=O)c2ccc(Cl)cc2)n1CC1CCCO1 (centres undefined)
CCOC(=O)c1cnc2[nH]c3ccccc3n2c1=O
Cn1c(N)c(C(=O)COC(=O)c2ccccc2NCc2ccco2)c(=O)n(C)c1=O
COc1cc(CN(C(=O)c2ccccc2Br)c2ccccn2)cc(OC)c1OC
CC(=O)c1ccc(NC(=O)CSc2c(C(C)C)cnc3c2c(=O)n(C)c(=O)n3C)cc1
Cc1cccc(OCCC(=O)Nc2cc(S(=O)(=O)N3CCCCC3)ccc2N2CCOCC2)c1
COc1ccccc1CN(C)c1nnnn1-c1ccccc1
CCOc1ccccc1/C=N/NC(=O)CNC(=O)COc1ccccc1
Cc1csc(NC(=O)Nc2ccccc2[N+](=O)[O-])n1
Cc1ccccc1Nc1nc(N)nc(CSc2nnc3ccccn23)n1
Cc1csc(CN(C)C(=O)CC2C(=O)NCCN2CC(C)(C)C)n1 (centres undefined)
O=C(Nc1nnc(S(=O)(=O)N2CCOCC2)s1)c1cccc(Br)c1
COc1ccc(NC(=O)CSc2nnc(-c3ccccc3F)n2C2CC2)cc1S(N)(=O)=O
CN(Cc1ccccn1)Cc1nc(-c2ccc(Cl)cc2)no1
CN(C)S(=O)(=O)c1ccc(NC(=O)COC(=O)Cn2[nH]c(=O)c3ccccc3c2=O)cc1
O=C(NCCCN1CCOCC1)c1ccccc1NS(=O)(=O)c1ccc(F)cc1
Cc1cccc(NC(=O)c2ccc3nc(C(C)C)oc3c2)c1C
Cc1ccccc1C(=O)Nc1ccc(N2CCCCCC2)cc1
Cc1ccc(C(c2nnnn2C(C)(C)C)N2CCc3ccccc3C2)cc1 (centres undefined) -3.87% [at 46.1 µM]
COC(=O)CCC(=O)N1CCCC(CO)(Cc2ccccc2)C1 (centres undefined)
O=C(COc1ccc(-c2ccccc2)cc1)NN=C1CCCC1
C=CCn1c(CNC(=O)c2ccco2)nnc1SCC(=O)c1ccc(OC)cc1
COc1cccc(N(Cc2nnc3n2CCCCC3)C(=O)Nc2ccccc2F)c1
O=C(CCC(=O)N1CCCC1)Nc1ccc([N+](=O)[O-])cc1
O=C(C1COc2ccccc2O1)N(Cc1cccnc1)c1nc2c(F)cc(F)cc2s1 (centres undefined)
O=C(CN1CCSCC1)N/N=C/c1ccc(Cl)cc1 -10.4% [at 9.22 µM]
COc1cccc(NC(=O)CS(=O)(=O)c2cn(CC(=O)N3CCOCC3)c3ccccc23)c1 10.8% [at 9.22 µM]
Cc1nc([N+](=O)[O-])cn1CC(=O)Nc1ccc2c(c1)OCO2
CCc1cccc(NC(=O)CN(C)S(=O)(=O)c2ccc3[nH]c4c(c3c2)CCCC4)c1
O=C(Oc1cccc(NC2=NS(=O)(=O)c3ccccc32)c1)c1ccncc1
O=C(N/N=C\c1cc(Br)c(Br)o1)C1COc2ccccc2O1 (centres undefined)
Cc1ccc(NC(=O)Cn2c(=O)n(CCC(=O)NC3CCN(Cc4ccccc4)CC3)c(=O)c3ccccc32)cc1
Cc1cc(C)c2c(NC(=O)C3CC3)nn(C)c2n1
CCc1ccc(C2C(C(=O)Nc3ccccc3)=C(C)Nc3c(C(=O)Nc4ccc(C)cc4)cnn32)cc1 (centres undefined)
Cc1ccccc1NC(=O)NC1(C(=O)N2CCCC2)CCCCC1
Cc1ccccc1OCCSc1nc2ccc(NC(=O)c3ccco3)cc2s1
COc1ccc2ncc3c(-c4ccc(C)c(C)c4)nn(CC(=O)NC4CCCC4)c3c2c1
CC(=O)c1sc(NC(=O)C2=NN(c3ccccc3)C(=O)CC2)nc1C
COCCN(C(=O)c1ccccc1F)c1c(N)n(Cc2ccccc2)c(=O)[nH]c1=O
COc1ccc(N(CC(=O)NC2CCCC2)C(=O)CS(=O)CC(=O)Nc2ccc3c(c2)OCO3)cc1 (centres undefined)
COc1cc(Cl)c(C)cc1Nc1nnc(-n2nc(C)cc2C)c2ccccc12
O=C1CCC/C(=N\NC(=O)NC2CCCCC2)C1
CCN(CC)c1nn2c(=O)c(C(=O)NCCc3ccccc3)cnc2s1
CC1(C)OC(=O)C(=CSc2ccc(C(C)(C)C)cc2)C(=O)O1
Cc1ccccc1CN1C(=O)c2ccccc2Sc2ccc(C(=O)NCCCN3CCOCC3)cc21
Cc1cccc(NC(=O)c2ccc(F)c(S(=O)(=O)N(C)C3CCCCC3)c2)c1
COc1ccc(C(=O)Nc2cccc(S(C)(=O)=O)c2)cc1
S=c1[nH]nc(-c2cccs2)n1/N=C/c1cccs1 21.8% [at 9.22 µM]
CC(C)C(=O)Nc1ccc2oc(=O)ccc2c1
Cc1ccc(/C([O-])=C(/C(=S)NCc2ccco2)[n+]2ccccc2)cc1[N+](=O)[O-]
CCOc1ccc(NC(=O)C(CC(C)C)N2Cc3ccccc3C2=O)cc1 (centres undefined)
Cc1onc(-c2ccccc2)c1C(=O)Nc1ccccc1C#N 9.17% [at 46.1 µM]
COc1cc(/C=N/Nc2ccc(C)cc2)cc(Br)c1O
COc1ccc(NC(=O)c2sc3nc(-c4cc5cccc(OC)c5oc4=O)[nH]c(=O)c3c2C)cc1
OCC1(CCOc2ccccc2)CCN(Cc2cn[nH]c2-c2ccccc2)CC1
COCCCNC(=S)NCCNc1nc2cc(C)c(C)cc2cc1C#N
COc1ccccc1NC(=O)C1=C(C)Nc2nc(SCC(=O)c3ccc(C)cc3)nn2C1c1ccccc1C (centres undefined)
CCOC(=O)c1cccc(NC(=O)c2cc(S(=O)(=O)N3CCCC(C)C3)cn2C)c1 (centres undefined)
C/C(CC(=O)N1CCN(C=O)CC1)=N\NC(=O)c1ccc(Br)cc1
COc1cccc(NC(=O)c2ccc3nc(CCc4ccccc4)oc3c2)c1
CC(C)(C)n1nnnc1C(c1ccc(Cl)cc1)N1CCSCC1 (centres undefined) -14% [at 46.1 µM]
Cc1cc(NC(=O)CSc2nc3c(cc2C#N)CCCCC3)no1
